Measured values from PubChem BioAssay (NCI).
The panel holds about 83,000 compounds, 20% with a hit somewhere; the sample as a whole holds those more often.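 Interpretation: 100, growth as untreated; towards 0, rising growth inhibition; 0, no net growth; 0 to -100, cell death. Compounds scoring below 10 were considered active.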 The source made the active and inactive calls.

Tests used:
Experiment in all cases: NCI-60 one-dose screen, 48 h (100 = growth as untreated, 0 = no growth, -100 = all killed)
Details in all cases: 10 µM
SN12C renal = test system: SN12C renal
TK-10 renal = test system: TK-10 renal
ACHN renal = test system: ACHN renal
A498 renal = test system: A498 renal
CCRF-CEM leukemia = test system: CCRF-CEM leukemia
MOLT-4 leukemia = test system: MOLT-4 leukemia
SR leukemia = test system: SR leukemia
UO-31 renal = test system: UO-31 renal
CAKI-1 renal = test system: CAKI-1 renal

Measured: growth

Clc1ccc(Nc2ccnc(NCCNc3ccnc4cc(Cl)ccc34)n2)cc1
active: TK-10 renal -29.9% | ACHN renal -7.16% | CCRF-CEM leukemia 1.25% | MOLT-4 leukemia -28% | SR leukemia -22.3%
inactive: SN12C renal 48% | A498 renal 17.9%

CC(=O)c1nc2ccccc2n1CCN1CCN(C)CC1
inactive: SN12C renal 46.7% | UO-31 renal 53.1% | ACHN renal 78% | CAKI-1 renal 94.1% | A498 renal 36.6% | MOLT-4 leukemia 49.9%
active: CCRF-CEM leukemia 3.66% | SR leukemia 6.52%

COc1cc(C(=O)/C=C/c2cc(-c3cc(OC)c(OC)c(OC)c3)n[nH]2)cc(OC)c1OC
inactive: A498 renal 29.2%
active: SN12C renal 2.09% | UO-31 renal -77.2% | ACHN renal -25.8% | CCRF-CEM leukemia -23.8% | MOLT-4 leukemia 7.64% | SR leukemia -7.98%

O=C(Nc1ccc(CO)cc1)c1ccccc1Nc1ccnc(C(F)(F)F)c1
inactive: SN12C renal 95.6% | UO-31 renal 81.5% | ACHN renal 103% | CAKI-1 renal 95.8% | A498 renal 95.7% | CCRF-CEM leukemia 89.7% | MOLT-4 leukemia 98.4% | SR leukemia 82.9%

COc1cc(-c2cc(/C=C/C(=O)c3ccc4c(c3)OCO4)[nH]n2)cc(OC)c1OC
inactive: SN12C renal 63.9% | UO-31 renal 38.7% | ACHN renal 84.6% | CAKI-1 renal 59.7% | A498 renal 73.7% | MOLT-4 leukemia 52.7%
active: CCRF-CEM leukemia 0.141%

O=c1[nH]c(-c2ccc(Cl)cc2)nc2sc3c(c12)CCCC3
inactive: SN12C renal 52.5% | UO-31 renal 78.8% | ACHN renal 53.3% | CAKI-1 renal 13.4% | A498 renal 86.6% | CCRF-CEM leukemia 12.3% | MOLT-4 leukemia 49.4%
active: SR leukemia 0.705%

COc1cc(-c2cc(/C=C/C(=O)c3ccc(Cl)c(Cl)c3)[nH]n2)cc(OC)c1OC
active: CCRF-CEM leukemia 3% | SR leukemia -6.68%
inactive: SN12C renal 64.3% | UO-31 renal 54.1% | ACHN renal 81.5% | A498 renal 70.6% | MOLT-4 leukemia 54.4%

COc1ccc(-c2nc(-c3nc4ccc(OC)cc4[nH]3)cc3c2[nH]c2ccccc23)cc1
active: UO-31 renal 8.19% | CAKI-1 renal 0.0135%
inactive: SN12C renal 20.7% | ACHN renal 31.9% | A498 renal 46.3% | CCRF-CEM leukemia 11% | MOLT-4 leukemia 47.3% | SR leukemia 33.6%

CC/C(=C(/c1ccc(OCCN(C)C)cc1)c1ccc(OC(=O)CCCCCCCCC(=O)c2c(C)[nH]c(/C=C3\N=C(c4ccc[nH]4)C=C3OC)c2C)cc1)c1ccccc1
inactive: SN12C renal 74.7% | UO-31 renal 62.2% | TK-10 renal 98% | CAKI-1 renal 47.1% | CCRF-CEM leukemia 23.5% | MOLT-4 leukemia 36.2% | SR leukemia 47.8%

C=C1c2c(C)nn(-c3ccc(OC)cc3)c2N(C)C23C[C@@H]1C1(C)c4c(C)nn(-c5ccc(OC)cc5)c4N(C)C(C)(C[C@H]12)C3 (stereo partly drawn)
active: SR leukemia 3.27%
inactive: SN12C renal 23.8% | UO-31 renal 16.2% | ACHN renal 33.8% | A498 renal 40.2% | CCRF-CEM leukemia 21.7% | MOLT-4 leukemia 14.9%

COc1ccc2c(c1OC)O/C(=C\c1ncc([N+](=O)[O-])n1C)C2=O
inactive: SN12C renal 11.8% | TK-10 renal 14.7% | A498 renal 68.8%
active: ACHN renal -2.65% | CAKI-1 renal -27.5% | CCRF-CEM leukemia 4.93% | MOLT-4 leukemia 1.01% | SR leukemia 6.02%

Cn1c([N+](=O)[O-])cnc1/C=C1\Oc2ccc(Cl)cc2C1=O
active: SN12C renal -10.9% | TK-10 renal -23% | ACHN renal -2.7% | CAKI-1 renal -22.9% | CCRF-CEM leukemia -11.8% | MOLT-4 leukemia -1.82%
inactive: A498 renal 12.3% | SR leukemia 11.6%

Cc1cc(=O)[nH]c(N/N=C/c2ccccc2O)n1
inactive: SN12C renal 86.2% | TK-10 renal 97.3% | ACHN renal 59.8% | CAKI-1 renal 82.3% | A498 renal 108% | CCRF-CEM leukemia 35% | MOLT-4 leukemia 67.3% | SR leukemia 26.8%

CCOC(=O)C(CSC(c1ccccc1)(c1ccccc1)c1ccccc1)NC(=O)C(CSC(c1ccccc1)(c1ccccc1)c1ccccc1)NC(c1ccccc1)(c1ccccc1)c1ccccc1 (stereo not drawn)
inactive: SN12C renal 110% | TK-10 renal 118% | ACHN renal 104% | CAKI-1 renal 87% | A498 renal 91.3% | CCRF-CEM leukemia 100% | MOLT-4 leukemia 110%

COc1cc(-c2cc(-c3cc4c([nH]c5ccccc54)c(-c4cc(OC)c(OC)c(OC)c4)n3)cc(-c3ccccc3)n2)cc(OC)c1OC
inactive: SN12C renal 54.6% | UO-31 renal 36.9% | ACHN renal 62.8% | CAKI-1 renal 32.9% | A498 renal 54.5% | CCRF-CEM leukemia 37.9% | MOLT-4 leukemia 18.5% | SR leukemia 16.7%

COc1cc(Nc2ccnc(NCCNc3ccnc4cc(Cl)ccc34)n2)cc(OC)c1
inactive: SN12C renal 52% | TK-10 renal 48.3% | ACHN renal 30.7% | CAKI-1 renal 40.8% | A498 renal 39.9% | MOLT-4 leukemia 15.3%

CSc1nc(=O)n(Cc2ccc(Cl)cc2)c(=O)[nH]1
inactive: SN12C renal 107% | UO-31 renal 112% | CAKI-1 renal 112% | A498 renal 103% | CCRF-CEM leukemia 100% | MOLT-4 leukemia 105% | SR leukemia 95.5%

CC/C(C)=C(\C)C(=O)O
inactive: SN12C renal 111% | UO-31 renal 78.4% | TK-10 renal 105% | CAKI-1 renal 95.5% | A498 renal 110% | MOLT-4 leukemia 101% | SR leukemia 107%

COc1ccc2c(c1)O/C(=C\c1ccc([N+](=O)[O-])s1)C2=O
inactive: SN12C renal 41.6% | TK-10 renal 42.5% | ACHN renal 25.4% | CAKI-1 renal 44.2% | A498 renal 85.1% | CCRF-CEM leukemia 10.1% | MOLT-4 leukemia 10.7% | SR leukemia 12.1%

COc1ccc(S(=O)(=O)NCCCNc2nccc(-c3c(-c4ccc(F)cc4)nc4sccn34)n2)cc1
inactive: SN12C renal 59.5% | TK-10 renal 60.5% | ACHN renal 36.5% | CAKI-1 renal 39.4% | A498 renal 58.5% | CCRF-CEM leukemia 37.6% | MOLT-4 leukemia 34.4% | SR leukemia 28.3%

O=C(O)CCCCSc1ncnc2nc[nH]c12
inactive: SN12C renal 107% | TK-10 renal 98% | ACHN renal 102% | CAKI-1 renal 93.5% | A498 renal 132% | CCRF-CEM leukemia 101% | MOLT-4 leukemia 101%

Cc1ccc(-c2n[nH]c(=O)c3noc(-c4ccc(C)cc4)c23)cc1
inactive: SN12C renal 47% | UO-31 renal 20.3% | ACHN renal 33.9% | CAKI-1 renal 16.9% | A498 renal 13.8% | CCRF-CEM leukemia 17.5% | MOLT-4 leukemia 44.2% | SR leukemia 10.2%

COc1ccc(-c2ccc(-c3ccc(C(=N)N)cn3)o2)cc1
inactive: SN12C renal 74.9% | TK-10 renal 117% | ACHN renal 80.6% | CAKI-1 renal 75.1% | A498 renal 59.4% | CCRF-CEM leukemia 74.3% | MOLT-4 leukemia 52.7% | SR leukemia 10.3%

Nc1nc(N)c(NC(=O)CNc2ccc(C(=O)O)cc2)c(N)n1
inactive: SN12C renal 97.1% | TK-10 renal 108% | ACHN renal 115% | CAKI-1 renal 91.5% | A498 renal 101% | CCRF-CEM leukemia 98% | MOLT-4 leukemia 107%

O=C1NC(=O)c2ncccc21
inactive: SN12C renal 105% | UO-31 renal 104% | ACHN renal 110% | CAKI-1 renal 96.4% | A498 renal 110% | CCRF-CEM leukemia 99.1% | MOLT-4 leukemia 106% | SR leukemia 111%

CN(C)N=Nc1nn(C(=O)Nc2ccc(Cc3ccccc3)cc2)c2ccccc12
inactive: SN12C renal 58.9% | UO-31 renal 41.9% | ACHN renal 34.3% | CAKI-1 renal 15.5% | A498 renal 82.4% | CCRF-CEM leukemia 64.8% | MOLT-4 leukemia 64.1%

COc1cc(-c2nn3c(/C=C4/C(=O)Nc5ccccc54)c(-c4ccc(C)cc4)nc3s2)cc(OC)c1OC
inactive: SN12C renal 73.2% | ACHN renal 81.1% | CAKI-1 renal 64.6% | A498 renal 98.9% | CCRF-CEM leukemia 67.4% | MOLT-4 leukemia 47.8% | SR leukemia 26.5%
active: TK-10 renal -18.7%

CCCC#CCN(CC)CC
inactive: SN12C renal 95.8% | TK-10 renal 99.2% | ACHN renal 106% | CAKI-1 renal 88.2% | A498 renal 105% | CCRF-CEM leukemia 95% | MOLT-4 leukemia 109% | SR leukemia 101%

COc1ccc([N+](=O)[O-])c(C(=O)O)c1
inactive: SN12C renal 99.9% | UO-31 renal 88% | TK-10 renal 104% | A498 renal 85.6% | CCRF-CEM leukemia 112% | MOLT-4 leukemia 74.4%

O=C(Nc1ccc(Cl)cc1)N1NC(c2ccc(Cl)cc2)C=C1c1ccccc1 (stereo not drawn)
inactive: SN12C renal 108% | TK-10 renal 103% | ACHN renal 116% | CAKI-1 renal 103% | A498 renal 103% | CCRF-CEM leukemia 58.3% | MOLT-4 leukemia 83.7%

CCOC(=O)N1C/C(=C/c2ccc(F)cc2)C(=O)/C(=C/c2ccc(F)cc2)C1
active: SN12C renal -43.8% | TK-10 renal 2.65% | ACHN renal -28% | CAKI-1 renal -16% | CCRF-CEM leukemia -1.18% | MOLT-4 leukemia 2.2% | SR leukemia -19.9%

CC1(C)N=C(N)N=C(N)N1c1ccc(CCc2ccccc2)c(Cl)c1
inactive: SN12C renal 18.9% | TK-10 renal 21% | ACHN renal 28.7% | CAKI-1 renal 53.2% | A498 renal 40.9% | CCRF-CEM leukemia 19.8% | MOLT-4 leukemia 20.2%

COc1cc(-c2cc(/C=C/C(=O)c3ccc(F)c(F)c3)[nH]n2)cc(OC)c1OC
active: CAKI-1 renal 6.42%
inactive: SN12C renal 39.2% | UO-31 renal 61.2% | ACHN renal 36.8% | A498 renal 60.9% | CCRF-CEM leukemia 33.3% | MOLT-4 leukemia 41% | SR leukemia 44.3%

COc1ccc(/C=C2/CN(C(=O)c3ccccc3F)C/C(=C\c3ccc(OC)cc3)C2=O)cc1
active: CCRF-CEM leukemia 4.22% | SR leukemia -23.2%
inactive: SN12C renal 65.7% | TK-10 renal 130% | ACHN renal 65.2% | CAKI-1 renal 67.6% | A498 renal 122% | MOLT-4 leukemia 23.5%
